Hit rate of the full screen: of about 5,500 compounds, about 2,000 (36%) were called active. Another 18% or so got no clear call; they are omitted. Rule as the data show it: active = normalized growth mostly below about 0.91 (no sharp cut-off); inconclusive = no clear call, values can overlap the other calls; inactive = mostly above about 0.92. This is one part of the list.
Assay: chemical genetic growth profiling, strain panel (AID 1159580);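 also: tested at 20 µM; growth read once vehicle control cultures reached saturation at 30 °C; 1 = growth at the plate median or of vehicle wells; lower values mean less growth of the strain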
Conditions: growth OD

Measured: normalized growth

CC(=O)O[C@@H]1CC2C(C)(C)[C@H](O)C[C@H](O)[C@]2(C)C2CC[C@@]3(C)[C@H](c4ccoc4)OC(=O)[C@H]4O[C@]43[C@@]21C (stereo not given in full)
inactive: S. cerevisiae deletion strains, locus YAL021C, strain ccr4, stronger effect = lower value 1.01 | S. cerevisiae deletion strains, locus YAL026C, strain drs2, stronger effect = lower value 0.993 | S. cerevisiae deletion strains, locus YAL030W, strain snc1, stronger effect = lower value 0.995 | S. cerevisiae deletion strains, locus YBL061C, strain skt5, stronger effect = lower value 0.988 | S. cerevisiae deletion strains, locus YBR009C, strain hhf1, stronger effect = lower value 0.974 | S. cerevisiae deletion strains, locus YBR021W, strain FUR4, stronger effect = lower value 0.959 | S. cerevisiae deletion strains, locus YBR023C, strain chs3, stronger effect = lower value 0.985 | S. cerevisiae deletion strains, locus YBR171W, strain sec66, stronger effect = lower value 0.986 | S. cerevisiae deletion strains, locus YBR229C, strain ROT2, stronger effect = lower value 0.952 | S. cerevisiae deletion strains, locus YBR231C, strain swc5, stronger effect = lower value 0.983 | S. cerevisiae deletion strains, locus YBR279W, strain paf1, stronger effect = lower value 0.988 | S. cerevisiae deletion strains, locus YCL011C, strain gbp2, stronger effect = lower value 0.984 | S. cerevisiae deletion strains, locus YCL016C, strain dcc1, stronger effect = lower value 0.996 | S. cerevisiae deletion strains, locus YCL029C, strain bik1, stronger effect = lower value 0.987 | S. cerevisiae deletion strains, locus YCL061C, strain MRC1, stronger effect = lower value 0.99 | S. cerevisiae deletion strains, locus YCL069W, strain vba3, stronger effect = lower value 0.989 | S. cerevisiae deletion strains, locus YCR088W, strain abp1, stronger effect = lower value 0.995 | S. cerevisiae deletion strains, locus YDL005C, strain med2, stronger effect = lower value 0.985 | S. cerevisiae deletion strains, locus YDL035C, strain GPR1, stronger effect = lower value 0.982 | S. cerevisiae deletion strains, locus YDL040C, strain nat1, stronger effect = lower value 0.984 | S. cerevisiae deletion strains, locus YDL074C, strain BRE1, stronger effect = lower value 0.987 | S. cerevisiae deletion strains, locus YDL101C, strain DUN1, stronger effect = lower value 1 | S. cerevisiae deletion strains, locus YDL185W, strain tfp1, stronger effect = lower value 0.981 | S. cerevisiae deletion strains, locus YDL192W, strain arf1, stronger effect = lower value 0.988 | S. cerevisiae deletion strains, locus YDR001C, strain nth1, stronger effect = lower value 0.979 | S. cerevisiae deletion strains, locus YDR069C, strain doa4, stronger effect = lower value 0.983 | S. cerevisiae deletion strains, locus YDR101C, strain arx1, stronger effect = lower value 0.957 | S. cerevisiae deletion strains, locus YDR137W, strain rgp1, stronger effect = lower value 1.03 | S. cerevisiae deletion strains, locus YDR159W, strain sac3, stronger effect = lower value 0.968 | S. cerevisiae deletion strains, locus YDR162C, strain NBP2, stronger effect = lower value 0.993 | S. cerevisiae deletion strains, locus YDR195W, strain ref2 0.935 | S. cerevisiae deletion strains, locus YDR297W, strain sur2, stronger effect = lower value 0.996 | S. cerevisiae deletion strains, locus YDR318W, strain mcm21, stronger effect = lower value 0.995 | S. cerevisiae deletion strains, locus YDR334W, strain swr1, stronger effect = lower value 0.99 | S. cerevisiae deletion strains, locus YDR335W, strain msn5, stronger effect = lower value 0.989 | S. cerevisiae deletion strains, locus YDR388W, stronger effect = lower value 0.994 | S. cerevisiae deletion strains, locus YDR392W, strain spt3, stronger effect = lower value 0.913 | S. cerevisiae deletion strains, locus YDR502C, strain sam2, stronger effect = lower value 1 | S. cerevisiae deletion strains, locus YEL003W, strain gim4, stronger effect = lower value 0.987 | S. cerevisiae deletion strains, locus YEL037C, strain rad23, stronger effect = lower value 0.987 | S. cerevisiae deletion strains, locus YEL061C, strain CIN8 (second series), stronger effect = lower value 0.977 | S. cerevisiae deletion strains, locus YER015W, strain faa2, stronger effect = lower value 0.981 | S. cerevisiae deletion strains, locus YER016W, strain bim1, stronger effect = lower value 0.99 | S. cerevisiae deletion strains, locus YER110C, stronger effect = lower value 0.978 | S. cerevisiae deletion strains, locus YER111C, strain swi4, stronger effect = lower value 0.976 | S. cerevisiae deletion strains, locus YER155C, strain BEM2 (second series), stronger effect = lower value 0.997 | S. cerevisiae deletion strains, locus YER155C, strain BEM2, stronger effect = lower value 1 | S. cerevisiae deletion strains, locus YER167W, strain BCK2, stronger effect = lower value 0.98 | S. cerevisiae deletion strains, locus YFR010W, strain ubp6, stronger effect = lower value 0.983 | S. cerevisiae deletion strains, locus YGL078C, strain dbp3, stronger effect = lower value 1 | S. cerevisiae deletion strains, locus YGL086W, strain mad1, stronger effect = lower value 0.996 | S. cerevisiae deletion strains, locus YGL167C, strain pmr1, stronger effect = lower value 0.995 | S. cerevisiae deletion strains, locus YGL173C, strain kem1, stronger effect = lower value 0.962 | S. cerevisiae deletion strains, locus YGL227W, strain vid30, stronger effect = lower value 0.986 | S. cerevisiae deletion strains, locus YGL240W, strain doc1, stronger effect = lower value 0.971 | S. cerevisiae deletion strains, locus YGL248W, strain PDE1, stronger effect = lower value 1.01 | S. cerevisiae deletion strains, locus YGL253W, strain hxk2, stronger effect = lower value 0.955 | S. cerevisiae deletion strains, locus YGR078C, strain PAC10, stronger effect = lower value 1.02 | S. cerevisiae deletion strains, locus YGR135W, strain pre9, stronger effect = lower value 1.06 | S. cerevisiae deletion strains, locus YGR252W, strain gcn5, stronger effect = lower value 1.07 | S. cerevisiae deletion strains, locus YHR013C, strain ard1, stronger effect = lower value 0.963 | S. cerevisiae deletion strains, locus YHR027C, strain rpn1, stronger effect = lower value 1 | S. cerevisiae deletion strains, locus YHR079C, strain IRE1 (second series), stronger effect = lower value 0.987 | S. cerevisiae deletion strains, locus YHR094C, strain hxt1, stronger effect = lower value 0.978 | S. cerevisiae deletion strains, locus YHR129C, strain ARP1, stronger effect = lower value 0.993 | S. cerevisiae deletion strains, locus YHR142W, strain chs7, stronger effect = lower value 0.98 | S. cerevisiae deletion strains, locus YHR200W, strain rpn10, stronger effect = lower value 0.983 | S. cerevisiae deletion strains, locus YIL066C, strain RNR3, stronger effect = lower value 0.965 | S. cerevisiae deletion strains, locus YIL073C, strain SPO22, stronger effect = lower value 0.997 | S. cerevisiae deletion strains, locus YIL125W, strain kgd1, stronger effect = lower value 0.946 | S. cerevisiae deletion strains, locus YIR030C, strain dcg1, stronger effect = lower value 0.985 | S. cerevisiae deletion strains, locus YJL092W, strain hpr5, stronger effect = lower value 0.984 | S. cerevisiae deletion strains, locus YJL095W, strain BCK1 (second series), stronger effect = lower value 1 | S. cerevisiae deletion strains, locus YJL095W, strain BCK1, stronger effect = lower value 1.05 | S. cerevisiae deletion strains, locus YJL115W, strain asf1, stronger effect = lower value 0.984 | S. cerevisiae deletion strains, locus YJL129C, strain trk1, stronger effect = lower value 0.979 | S. cerevisiae deletion strains, locus YJL134W, strain LCB3, stronger effect = lower value 0.987 | S. cerevisiae deletion strains, locus YJL154C, strain vps35, stronger effect = lower value 0.996 | S. cerevisiae deletion strains, locus YJL164C, strain tpk1, stronger effect = lower value 0.979 | S. cerevisiae deletion strains, locus YJL166W, strain qcr8, stronger effect = lower value 0.99 | S. cerevisiae deletion strains, locus YJL168C, strain set2, stronger effect = lower value 0.984 | S. cerevisiae deletion strains, locus YJL187C, strain SWE1 (second series), stronger effect = lower value 1.02 | S. cerevisiae deletion strains, locus YJL187C, strain SWE1, stronger effect = lower value 1 | S. cerevisiae deletion strains, locus YJR043C, strain POL32, stronger effect = lower value 0.963 | S. cerevisiae deletion strains, locus YKL009W, strain mrt4, stronger effect = lower value 0.988 | S. cerevisiae deletion strains, locus YKL068W, stronger effect = lower value 0.997 | S. cerevisiae deletion strains, locus YKL085W, strain MDH1 (second series), stronger effect = lower value 0.994 | S. cerevisiae deletion strains, locus YKL085W, strain MDH1, stronger effect = lower value 0.994 | S. cerevisiae deletion strains, locus YKL160W, strain elf1, stronger effect = lower value 1.02 | S. cerevisiae deletion strains, locus YKR001C, strain vps1, stronger effect = lower value 0.975 | S. cerevisiae deletion strains, locus YKR026C, strain gcn3, stronger effect = lower value 0.968 | S. cerevisiae deletion strains, locus YKR091W, strain srl3, stronger effect = lower value 0.983 | S. cerevisiae deletion strains, locus YLL001W, strain dnm1, stronger effect = lower value 0.984 | S. cerevisiae deletion strains, locus YLL026W, stronger effect = lower value 0.986 | S. cerevisiae deletion strains, locus YLL041C, strain sdh2, stronger effect = lower value 0.994 | S. cerevisiae deletion strains, locus YLR027C, strain aat2, stronger effect = lower value 0.993 | S. cerevisiae deletion strains, locus YLR039C, strain RIC1, stronger effect = lower value 1 | S. cerevisiae deletion strains, locus YLR058C, strain SHM2, stronger effect = lower value 0.982 | S. cerevisiae deletion strains, locus YLR102C, strain apc9, stronger effect = lower value 0.982 | S. cerevisiae deletion strains, locus YLR221C, strain rsa3, stronger effect = lower value 0.972 | S. cerevisiae deletion strains, locus YLR258W, strain gsy2, stronger effect = lower value 0.995 | S. cerevisiae deletion strains, locus YLR262C, strain YPT6 (second series), stronger effect = lower value 1 | S. cerevisiae deletion strains, locus YLR268W, strain sec22, stronger effect = lower value 0.976 | S. cerevisiae deletion strains, locus YLR320W, strain mms22, stronger effect = lower value 0.986 | S. cerevisiae deletion strains, locus YLR330W, strain CHS5, stronger effect = lower value 0.994 | S. cerevisiae deletion strains, locus YLR342W, strain FKS1, stronger effect = lower value 0.984 | S. cerevisiae deletion strains, locus YLR357W, strain rsc2, stronger effect = lower value 0.987 | S. cerevisiae deletion strains, locus YLR370C, strain arc18, stronger effect = lower value 0.994 | S. cerevisiae deletion strains, locus YLR371W, strain rom2, stronger effect = lower value 0.959 | S. cerevisiae deletion strains, locus YLR384C, strain iki3, stronger effect = lower value 0.994 | S. cerevisiae deletion strains, locus YLR418C, strain cdc73, stronger effect = lower value 1.03 | S. cerevisiae deletion strains, locus YML016C, strain PPZ1, stronger effect = lower value 0.968 | S. cerevisiae deletion strains, locus YML032C, strain rad52, stronger effect = lower value 0.963 | S. cerevisiae deletion strains, locus YML120C, strain ndi1, stronger effect = lower value 0.996 | S. cerevisiae deletion strains, locus YML124C, strain tub3, stronger effect = lower value 0.975 | S. cerevisiae deletion strains, locus YMR058W, strain fet3, stronger effect = lower value 0.989 | S. cerevisiae deletion strains, locus YMR078C, strain ctf18, stronger effect = lower value 0.988 | S. cerevisiae deletion strains, locus YMR125W, strain sto1, stronger effect = lower value 0.993 | S. cerevisiae deletion strains, locus YMR129W, stronger effect = lower value 1.01 | S. cerevisiae deletion strains, locus YMR205C, strain PFK2, stronger effect = lower value 0.967 | S. cerevisiae deletion strains, locus YMR223W, strain ubp8, stronger effect = lower value 1 | S. cerevisiae deletion strains, locus YMR231W, strain pep5, stronger effect = lower value 0.988 | S. cerevisiae deletion strains, locus YMR307W, strain GAS1, stronger effect = lower value 0.972 | S. cerevisiae deletion strains, locus YNL067W, strain RPL9B, stronger effect = lower value 1.02 | S. cerevisiae deletion strains, locus YNL071W, strain lat1, stronger effect = lower value 0.987 | S. cerevisiae deletion strains, locus YNL153C, strain GIM3, stronger effect = lower value 1.01 | S. cerevisiae deletion strains, locus YNL209W, strain ssb2, stronger effect = lower value 1 | S. cerevisiae deletion strains, locus YNL233W, strain BNI4, stronger effect = lower value 1.02 | S. cerevisiae deletion strains, locus YNL248C, strain rpa49, stronger effect = lower value 1.01 | S. cerevisiae deletion strains, locus YNL250W, strain rad50, stronger effect = lower value 1.02 | S. cerevisiae deletion strains, locus YNL271C, strain bni1, stronger effect = lower value 0.988 | S. cerevisiae deletion strains, locus YNL298W, strain CLA4, stronger effect = lower value 0.982 | S. cerevisiae deletion strains, locus YNL307C, strain MCK1, stronger effect = lower value 0.992 | S. cerevisiae deletion strains, locus YNL322C, strain KRE1 (second series), stronger effect = lower value 0.979 | S. cerevisiae deletion strains, locus YNL322C, strain KRE1, stronger effect = lower value 0.999 | S. cerevisiae deletion strains, locus YNR049C, strain mso1, stronger effect = lower value 0.994 | S. cerevisiae deletion strains, locus YNR052C, strain pop2, stronger effect = lower value 1.01 | S. cerevisiae deletion strains, locus YOL006C, strain TOP1, stronger effect = lower value 1.05 | S. cerevisiae deletion strains, locus YOL012C, strain htz1 0.767 | S. cerevisiae deletion strains, locus YOL147C, strain pex11, stronger effect = lower value 0.991 | S. cerevisiae deletion strains, locus YOR001W, strain rrp6, stronger effect = lower value 1.01 | S. cerevisiae deletion strains, locus YOR061W, strain CKA2, stronger effect = lower value 0.939 | S. cerevisiae deletion strains, locus YOR069W, strain VPS5, stronger effect = lower value 1 | S. cerevisiae deletion strains, locus YOR070C, strain gyp1, stronger effect = lower value 0.999 | S. cerevisiae deletion strains, locus YOR080W, strain dia2, stronger effect = lower value 0.989 | S. cerevisiae deletion strains, locus YOR083W, strain WHI5, stronger effect = lower value 1.02 | S. cerevisiae deletion strains, locus YOR106W, strain vam3, stronger effect = lower value 1 | S. cerevisiae deletion strains, locus YOR136W, strain idh2, stronger effect = lower value 0.993 | S. cerevisiae deletion strains, locus YOR144C, strain elg1, stronger effect = lower value 0.98 | S. cerevisiae deletion strains, locus YOR184W, strain ser1, stronger effect = lower value 0.967 | S. cerevisiae deletion strains, locus YOR265W, strain rbl2, stronger effect = lower value 0.999 | S. cerevisiae deletion strains, locus YOR270C, strain vph1, stronger effect = lower value 0.828 | S. cerevisiae deletion strains, locus YOR290C, strain snf2, stronger effect = lower value 0.923 | S. cerevisiae deletion strains, locus YOR316C, strain cot1, stronger effect = lower value 0.981 | S. cerevisiae deletion strains, locus YPL051W, strain arl3, stronger effect = lower value 1.03 | S. cerevisiae deletion strains, locus YPL055C, strain LGE1, stronger effect = lower value 0.957 | S. cerevisiae deletion strains, locus YPL078C, strain atp4, stronger effect = lower value 0.999 | S. cerevisiae deletion strains, locus YPL106C, strain sse1, stronger effect = lower value 1 | S. cerevisiae deletion strains, locus YPL240C, strain hsp82, stronger effect = lower value 1 | S. cerevisiae deletion strains, locus YPR119W, strain clb2, stronger effect = lower value 0.994 | S. cerevisiae deletion strains, locus YPR141C, strain kar3, stronger effect = lower value 0.982 | S. cerevisiae deletion strains, locus YPR163C, strain tif3, stronger effect = lower value 0.975 | S. cerevisiae deletion strains, locus YPR167C, strain met16, stronger effect = lower value 0.99 | S. cerevisiae deletion strains, strain wtn01, stronger effect = lower value 0.949 | S. cerevisiae strains, strain wild type, stronger effect = lower value 0.976
